Compound activity from PubChem BioAssay.
In the library only some 5.7% were active in any assay of this set; here they are far more common.
ATXN viability: viability counter-screen for ATXN expression inhibitors; S2 cells (HEK-293 line with an ATXN2-luciferase reporter) viability, CellTiter-Fluor protease fluorescence, 24 h; Potency, µM (titrated, usually from 56.7 µM), most hits filed as cytotoxic; actives 0.49% (n = 400,000); AID 651635; note: potency is the fitted concentration of half-maximal effect; nearly all actives have a fitted effect of over 40% in size
TGFb SMAD3 inh: TGF-b pathway inhibition; HepG2 CAGA-GFP TGF-b/SMAD3 reporter, GFP fluorescence, 18 h; TGF-beta stimulated, 500 pg/mL final; actives 1.2% (n = 410,000); Potency, µM (doses to about 46.1 µM), for inactives: at the top dose activity, negative = inhibition, usual class: inhibitors; note: potency is the fitted concentration of half-maximal effect; % is set by controls: 0 for no effect and ±100 for the full control effect; nearly all actives have a fitted effect of over 65% in size
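GFP signal (ex488/em500-530) from TGF-beta-stimulated HEPG2 CAGA-GFP cells, 500 pg/mL final, 18 h at 37 degrees C in DMEM plus 1% FBS, normalized to unstimulated and DMSO-stimulated controls.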
HepG2 viability: counter-screen for TGF-b inhibitors: cytotoxicity in HepG2 cells | HepG2 CAGA-GFP viability, ATP luminescence, 18 h | Potency, µM (doses to about 46.1 µM), for inactives: at the highest dose activity change, negative = cytotoxicity, actives largely listed as cytotoxic | actives 0.76% (n = 410,000) | AID 588856; note: potency is the fitted concentration of half-maximal effect
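HepG2 CAGA-GFP cells (1000/well, DMEM with 1% FBS) received compound, then TGF-beta at 500 pg/mL final, and were incubated 18 hours at 37 degrees C. Viability was read by CellTiter-Glo luminescence. Media-only wells were set as complete cell-killing and DMSO as no toxicity.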
ATXN2 expr inh: inhibitors of ATXN2 expression. HEK-293 ATXN2-luciferase reporter, luminescence, 24 h. Potency, µM (top dose mostly 57 µM), for inactives: top-dose activity change, negative = inhibition, usual class: inhibitors. actives 0.72% (n = 360,000). AID 1745845; note: potency is the fitted concentration of half-maximal effect; % is set by controls: 0 for no effect and ±100 for the full control effect; nearly all actives have a fitted effect of over 55% in size
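ATXN2-luciferase reporter cells (luciferase flanked by upstream and downstream ATXN2 gene portions) were treated 24 h at 37 °C with compounds at up to 57 uM. SteadyGlo luminescence gave expression; GF-AFC fluorescence gave viability.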
IL1B secr inh: inflammasome signaling inhibition, IL-1 beta readout | THP-1 LPS/ATP IL-1B secretion, AlphaLISA, 16 h; stronger effect = lower value | actives 4.7% (n = 360,000) | activity change, % at 57.5 µM; in the data active = activity change below about -50%; inconclusive = mostly about -30% to -49%; note: % is set by controls: 0 for no effect and ±100 for the full control effect
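Secreted IL-1B measured by AlphaLISA bead assay after 16 h compound exposure of THP-1 cells; compounds (final up to 57.5 uM) added 1 h before LPS (250 ng/mL) and ATP (1.25 mM) stimulation; lower signal means less secretion.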
* hit, by the source's call; [ ] = remark or other dose. Unless noted, calls come from the whole dose curve; as a rule, active = well fitted curve in the direction sought with a large enough effect; inconclusive = small, poorly fitted or top-dose-only effect, or another doubt; inactive = no such curve, though single readings can be large; an effect the other way counts as inactive or inconclusive.

O=C(/C=C/c1cccs1)Nc1nncs1 was read as ATXN viability inactive, TGFb SMAD3 inh 2%, HepG2 viability -15%, ATXN2 expr inh 49% and IL1B secr inh inconclusive.
C/C(=N\NC(=O)c1ccc(Cl)cc1)c1ccccn1 was read as ATXN viability inconclusive, TGFb SMAD3 inh 2µM*, HepG2 viability -24%, ATXN2 expr inh inconclusive and IL1B secr inh -92*.
`O=C(NCc1ccccc1Cl)C(=O)NCC(c1ccc2c(c1)OCO2)N1CCOCC1` (stereo unspecified) gave ATXN viability inactive, TGFb SMAD3 inh 10%, HepG2 viability 7% and ATXN2 expr inh 1%.
`COc1ccc(-n2c(CNC(=O)c3cccc(OC)c3OC)nnc2SC)cc1` gave ATXN viability inactive.
Screening COc1c(Cl)cnn(-c2ccc(Cl)c(Cl)c2)c1=O returned ATXN viability inactive, TGFb SMAD3 inh -8%, HepG2 viability -9%, ATXN2 expr inh 3% and IL1B secr inh -98*.
CCC(=O)Nc1ccc(-c2nnc(SCc3ccccc3)n2C)cc1 was read as TGFb SMAD3 inh -2% and HepG2 viability -14%.
Screening COc1ccc(NS(=O)(=O)c2ccc(N3CCOCC3)c(NC(=O)C(C)C)c2)cc1 returned ATXN viability inactive, TGFb SMAD3 inh 18%, HepG2 viability 2%, ATXN2 expr inh -22% and IL1B secr inh 5.
Screening O=C(N/N=C\c1ccc([N+](=O)[O-])o1)c1cncc(Br)c1 returned ATXN viability inconclusive, TGFb SMAD3 inh inconclusive, HepG2 viability -113%, ATXN2 expr inh -18% and IL1B secr inh -79*.
Screening O=C(Cn1ncc(Cl)c(Cl)c1=O)NCC1CCCCC1 returned TGFb SMAD3 inh inconclusive, HepG2 viability 12%, ATXN2 expr inh inconclusive and IL1B secr inh -103*.
For CC(=O)N1CCC(=NNc2ccnc3cc(Cl)ccc23)CC1 the results were ATXN viability inactive, TGFb SMAD3 inh -1%, HepG2 viability -7%, ATXN2 expr inh -6% and IL1B secr inh 40.
Screening Nc1ccccc1N=c1ssnc1Cl returned ATXN viability inactive, TGFb SMAD3 inh 15%, HepG2 viability -9%, ATXN2 expr inh -2%[11.3 µM] and IL1B secr inh 21.
O=C(NCCC1=CCCCC1)Nc1ccc2nsnc2c1 was read as ATXN viability inactive, TGFb SMAD3 inh inconclusive, HepG2 viability -36%, ATXN2 expr inh 32% and IL1B secr inh -94*.
Cc1cc(C)c(S(=O)(=O)/N=C2\C=C(Nc3ccc(C(=O)O)cc3)C(=O)c3ccccc32)c(C)c1 was read as ATXN viability inconclusive, TGFb SMAD3 inh inconclusive, HepG2 viability 16µM*, ATXN2 expr inh 28µM* and IL1B secr inh -104*.
COc1ccc(/C=C/c2cc[n+](C(=O)Cc3ccccc3)cc2)cc1 was read as ATXN viability inconclusive, TGFb SMAD3 inh 0%, HepG2 viability 3%, ATXN2 expr inh inconclusive and IL1B secr inh -108*.
Cc1cccc(C)c1NC(=O)Cn1c(=O)n(Cc2ccccc2)c(=O)c2c(C)c(C(=O)N(C)C)sc21 was read as ATXN viability inactive, TGFb SMAD3 inh -5%, HepG2 viability -31% and ATXN2 expr inh 1%.
Screening CSc1ccc(CCNC(=O)c2ccc(-n3c(C)cc4c3CCCC4)cc2)cc1 returned TGFb SMAD3 inh inconclusive and HepG2 viability -44%.
For CCCC(=O)N1CCN(c2nc(CC(C)C)c3c(c2C#N)CCC3)CC1 the results were ATXN viability inactive, TGFb SMAD3 inh -21%, HepG2 viability -27%, ATXN2 expr inh 1% and IL1B secr inh -72*.
For Cc1ccc(-c2nc(CS(=O)(=O)CC(=O)NC(C)CCc3ccccc3)c(C)o2)cc1 (stereo unspecified) the results were TGFb SMAD3 inh 11µM* and HepG2 viability -61%.
For C=CCC[C@H](Cc1ccc(F)cc1)C(=O)OC[C@H](Cc1c[nH]c2ccccc12)NC(=O)[C@@H](CC=C)CC(=O)N[C@@H](CO)Cc1ccccc1 the results were ATXN viability 18µM*, TGFb SMAD3 inh inconclusive, HepG2 viability 13µM*, ATXN2 expr inh 16µM* and IL1B secr inh 69.
